Measured values: PubChem BioAssay AID492953 (The Scripps Research Institute Molecular Screening Center, 2010)
The whole screen tested about 340,000 compounds, of which about 4,200 (1.2%) were called active. This is one part of a sample in which actives are shown more often than they occur. Unmarked numbers belong to inactive results.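 How the source made its calls: active means inhibition above the mean of all tested compounds plus 3 SD (cut at about 24% in these data); inactive means the rest.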

What follows are compounds tested against Platelet-activating factor acetylhydrolase IB subunit alpha2 (Homo sapiens) (UniProt P68402) (assay: inhibition of PAF acetylhydrolase 1b subunit 2 – biochemical, fluorescence polarization, human, primary screen (AID 492953;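 further: 0% = enzyme with DMSO and 100% = wells lacking PAFAH1B2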)). Settings: recombinant PAFAH1B2, FP-rhodamine activity probe, at 3.39 µM, active compounds read high.
Sequence of Platelet-activating factor acetylhydrolase IB subunit alpha2 (Homo sapiens) (P68402 whole entry, looked up): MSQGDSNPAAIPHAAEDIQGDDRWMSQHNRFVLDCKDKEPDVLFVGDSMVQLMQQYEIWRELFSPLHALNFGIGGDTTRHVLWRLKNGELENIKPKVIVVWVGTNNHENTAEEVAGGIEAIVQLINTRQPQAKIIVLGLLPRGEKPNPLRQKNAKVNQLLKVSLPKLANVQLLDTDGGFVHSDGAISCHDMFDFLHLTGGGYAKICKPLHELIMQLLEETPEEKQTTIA

Compound | inhibition
Cc1ccc(S(=O)(=O)NC(=O)N2CCCN(Cc3ccc(F)cc3)CC2)cc1 | 9.06%
O=C(Nc1ccccc1)Oc1cccc2cccnc12 | 3.18%
Cc1cc(=O)cc(C)n1-c1ccc(Cl)c(Cl)c1 | 4.86%
O=C(N/N=C/c1cccnc1)c1ccc(NC(=O)c2ccc(F)cc2)cc1 | -2.15%
COC(=O)C1=C(N)Oc2cc(C)[nH]c(=O)c2C1c1ccc(Cl)cc1 (configuration not stated) | -2.03%
O=C(CNC(=O)Cc1ccccc1)N=Nc1c(O)[nH]c2ccc(Br)cc12 | -1.85%
CCCCNC(=O)CN1C(=O)NC(Cc2ccccc2)(Cc2ccccc2)C1=O | 2.58%
Cc1ccc(NC(=O)CCCNC(=O)c2ccc(Cl)cc2)cc1S(=O)(=O)N1CCOCC1 | 2.83%
COCCNC(=O)NC(=O)COC(=O)C1(c2ccc(Cl)cc2)CC1 | 26.9% (active)
C=CC[C@@H](CC(=O)N[C@H](CO)Cc1ccccc1)C(=O)N[C@H](C)COC(=O)[C@@H](CC=C)Cc1ccc(F)cc1 | 26.8% (active)
COCC1CCCN(Cc2nc(-c3ccc4c(c3)OCO4)no2)C1 (configuration not stated) | 3.45%
CC1(C)Cc2ccccc2/C(=C/C(=O)c2ccccc2)N1 | -0.07%
Cc1ccccc1/C=C\c1nc(O)c([N+](=O)[O-])c(=O)[nH]1 | 9.97%
COc1ccc(C2(CNC(=O)C(c3ccccc3)c3ccccc3)CCOCC2)cc1OC | -0.88%
CC1CCC2CCCCC2N1C(=O)c1cc([N+](=O)[O-])cc([N+](=O)[O-])c1 (configuration not stated) | 24.7% (active)
COc1cc(CNc2ncn[nH]2)ccc1OCc1ccccc1C | -0.89%
O=C(NC1CCN(S(=O)(=O)c2ccc(F)cc2)CC1)c1ccccc1 | 2.57%
Cc1ccc(NS(=O)(=O)c2cc3c(cc2C)NC(=O)CO3)cc1 | 6.94%
COc1cccc(N2CCN(CC(=O)Nc3ccnn3C3CCCC3)CC2)c1 | 1.78%
CCc1ccc2[nH]c(=O)c(Cc3ccccc3)c(O)c2c1 | 24.7% (active)
O=C(c1cccc(F)c1)N1CCC(O)(c2cccnc2)CC1 | 1.64%
CC(C)(C)c1ccc(C(=O)N2CCN(CCNC(=O)C(=O)Nc3ccc(F)cc3)CC2)cc1 | 0.31%
CCN(CC)CCn1c2ccc(Cl)cc2c2nc(C)sc21 | -5.01%

Compound | inhibition
CCOC(=O)c1c(NC(=O)CSc2cn(CC)c3ccccc23)sc2c1CCC2 | -2.98%
Cc1ccccc1NC(=O)N1CCCC1C(=O)NCc1ccccc1 (configuration not stated) | 3.76%
O=C(CNCc1ccc(F)cc1)Nc1ccccc1-c1ccccc1 | 24.4% (active)
C=CCn1c(C23CC4CC(CC(C4)C2)C3)n[nH]c1=S | 29.8% (active)
C=CCn1c(C(C)NC(=O)CC)nc2ccccc21 (configuration not stated) | 0.58%
O=c1[nH]c2ccccc2s1 | 4.32%
COc1ccc(CCNS(=O)(=O)c2cn(C)nc2C)cc1 | 2.66%
CC1CC(=O)Nc2ccccc2N1C(=O)COc1ccc2cc(Br)ccc2c1 (configuration not stated) | 16.6%
CCC(C(=O)OCC(=O)Nc1ccccc1-c1ccccc1)c1ccccc1 (configuration not stated) | 7.25%
Cc1ccc(CNS(=O)(=O)CCNC(=O)c2ccccc2)cc1 | 0.61%
CCn1c(SCC(=O)Nc2nc(C)cs2)nnc1C(C)NC(=O)c1ccccc1 (configuration not stated) | 8.33%
Cn1c(Cn2nnc3ccccc32)nnc1SCC(=O)c1ccccc1F | 4.6%
COc1ccc(/C(C)=N/N2CCOCC2)c(O)c1 | 3.71%
CCOC(=O)C1Sc2[nH]c(=O)sc2C(c2ccc(Cl)cc2)C1C(=O)OCC (configuration not stated) | 27% (active)
COCc1[nH]nc2c1C(C1C=CCCC1)C(C#N)=C(N)O2 (configuration not stated) | 4.96%
O=C(N/N=C\c1cccnc1)c1cc(-c2ccccc2)nc2c(Cl)cccc12 | -6.71%
O=C(CN1CCSCC1)N/N=C/c1ccc(F)cc1 | -6.64%
O=C1COc2ccc(S(=O)(=O)Nc3ccc(OC(F)(F)F)cc3)cc2N1 | 41.6% (active)
CCOC(=O)c1[nH]c(C)c(C(=O)OCC(=O)N2c3ccccc3CC2C)c1C (configuration not stated) | 3.77%
Cc1cccc(OCCNC(=S)NC(=O)c2cccnc2)c1 | -2.68%
Cc1c(C(=O)OCC(=O)N(CCC#N)c2ccccc2)oc2c1ccc1ccccc12 | -1.31%
O=C(Cc1cccs1)N(CC1CCCO1)C1(C(=O)NC2CCCCC2)CCCCC1 (configuration not stated) | 2.99%
O=C1N[C@@H](c2ccccc2)COC(=O)[C@H](Cc2ccc(F)cc2)C/C=C\C[C@@H]1CC(=O)N(CCO)Cc1ccccc1 | 4.49%

Compound | inhibition
COC(=O)c1cc(S(=O)(=O)N2CCC(C(N)=O)CC2)oc1C | -0.09%
Cn1cnnc1SCC(=O)NNC(=O)COc1ccc(Br)cc1 | 8.93%
CC(C)NC(=O)Nc1cccc2c1O[C@H](CN(C)S(=O)(=O)c1cccs1)[C@@H](C)CN([C@H](C)CO)C2=O | 6.94%
Oc1[nH]c2ccc(Br)cc2c1N=Nc1nn[nH]n1 | 73.3% (active)
CC(C)C(c1nnnn1CCc1ccccc1)N1CCN(C(=O)c2ccco2)CC1 (configuration not stated) | 3.54%
O=C(NCc1ccc2c(c1)OCO2)c1c(O)nc2sccn2c1=O | 5.79%
CCCc1[nH]nc2c1C(C1CC=CCC1)C(C#N)=C(N)O2 (configuration not stated) | 27.5% (active)
CCc1cccc(CC)c1NC(=O)COc1ccccc1C(=O)c1cc(C#N)c(=O)n(C2CCCCC2)c1 | 2.15%
O=C(/C=C/c1ccccc1[N+](=O)[O-])OCC(=O)N1CCCC1 | 0.91%
Cc1cc(=O)[nH]c(SCc2cc(Cl)ccc2OC(F)F)n1 | 26.4% (active)
COc1cc(C(=O)Nc2cc(C(F)(F)F)ccc2-n2cncn2)cc(OC)c1OC | -1.88%
O=C(CCNC(=O)C1CCN(S(=O)(=O)c2ccccc2)CC1)NC1CC1 | 1.71%
CC(/C=C/c1ccccc1)=N\NC(=O)C1CC1(C)c1ccccc1 (configuration not stated) | 6%
COc1ccc(S(=O)(=O)N2CCOCC2)cc1C(=O)NC1CCCCC1 | 2.51%
Fc1ccc(/C=N/Nc2nc(-c3cccnc3)nc3ccccc23)cc1 | 25.3% (active)
COC(=O)[C@@H]1C[C@H]2CC[C@H](O)C[C@H]2N1Cc1ccc(N2CCN(C)CC2)cc1 | -3.13%
CCOC(=O)c1c(C)[nH]c2c1-c1ccccc1C(=O)C2=O | 46.4% (active)
CCCCCCSc1nsc(N)n1 | 3.17%
Cn1cccc1C(=O)NNC(=O)COc1ccc(Br)cc1 | 6.31%
O=C(NCc1cccc(C(F)(F)F)c1)c1cccc(S(=O)(=O)N2CCN(Cc3ccccc3)CC2)c1 | -9.49%
CCCCC1S/C(=N/N=C/c2cccs2)NC1=O (configuration not stated) | 8.36%
COc1ccc(NS(=O)(=O)c2ccc(O)c(C(=O)OCC(=O)NC3CCCCC3)c2)cc1 | 19.8%
Cc1cc(=O)oc2c3c(cc(OCC(=O)NCCC(=O)N[C@@H](C)C(=O)O)c12)OC(C)(C)CC3 | 2.72%

Compound | inhibition
CCNC(=S)NNC(=O)Cc1ccccc1 | 0.2%
COc1ccccc1-c1noc(CSc2nc(C)cc(=O)[nH]2)n1 | 1.01%
O=C(O)CSc1nnc(-c2ccc3c(c2)OCO3)n1-c1ccccc1 | 0.01%
CCOC(=O)/C(C#N)=C/c1cn(CCC(=O)O)nc1-c1ccc(Br)cc1 | 2.11%
Cc1ccnc(SCC(=O)Nc2cccc(S(=O)(=O)N3CCOCC3)c2)n1 | 1.16%
Cc1cc(C)cc(NC(=O)C(OC(=O)c2ccc(O)cc2)c2ccccc2)c1 (configuration not stated) | -4.34%
CC1CCN(C(=S)c2cccc([N+](=O)[O-])c2)CC1 | 19.4%
CN(C)c1ccc(S(=O)(=O)NCC(=O)NCC2CCCCC2)cc1[N+](=O)[O-] | 8.33%
O=c1ccc2c(-c3ccccc3S(=O)(=O)O)c3ccc(O)c(O)c3oc-2c1O | 26.6% (active)
CC(NC(=O)CC1SC(N)=NC1=O)c1ccccc1 (configuration not stated) | 3.61%
COc1ccc(C(=O)NNS(=O)(=O)c2ccc(C)cc2)cc1 | 6.56%
CCC(=O)Nc1nnc(S(=O)(=O)N(CC(C)C)c2ccccc2)s1 | 17.8%
CN1CCN(C(=O)CCc2ncc(C(F)(F)F)cc2Cl)CC1 | -0.83%
O=C1/C(=C\c2ccc([N+](=O)[O-])cc2)CS(=O)(=O)C/C1=C/c1ccc([N+](=O)[O-])cc1 | -2.78%
Cc1ccsc1C(=O)NNC(=O)COc1ccc(Br)cc1 | 24.9% (active)
O=C(Nc1ccc(F)cc1)C1CCCN(S(=O)(=O)c2ccc(-n3cnnn3)cc2)C1 (configuration not stated) | 0.34%
O=C(Cc1c(O)c2ccccc2[nH]c1=O)NCc1ccccc1 | 2.81%
O=c1[nH]c(/C=C\c2cccc(C(F)(F)F)c2)nc(O)c1[N+](=O)[O-] | 27.5% (active)
COc1ccccc1N1CCN(S(=O)(=O)c2ccc(Cl)cc2)CC1 | 31.7% (active)
CC1CN(C(=O)c2cc(COc3c(F)cccc3F)on2)CCN1C (configuration not stated) | 0.48%
COc1cc2c(cc1OC)C1C(=O)c3cc(OS(C)(=O)=O)c(OC)cc3C1N(C)C2=O (configuration not stated) | 0.81%
CNC(=O)/C(=C\C=C\c1ccccc1)NC(=O)c1ccc([N+](=O)[O-])cc1 | -3.09%
O=C(Cn1cnc2ccccc21)Nc1ccccc1-c1ccccc1 | 5.45%
